# Legend:
# Assay in all cases: PBM binding z-score (relative to random genomic background probes); higher = stronger binding; sequences stand for … in GC…GCGATTGACAGCGTAGAATGAAGG
# [1] = test system: RARb homodimer (NR concentration 270 nM)
# Method in brief: (§1)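 Regression normalization was applied to scanned fluorescence from custom Agilent 4×180K protein-binding microarrays. Before scanning, arrays were incubated 1 h with ligand-free nuclear receptor dimers, and binding was detected with antibodies against each partner (one per run). Binding z-scores use the random background probes as reference.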
# [2] = test system: RARg:RXRa (NR concentration 270 nM, RXRa partner concentration 90 nM)
# Method in brief: as §1
# [3] = test system: RARg homodimer (NR concentration 270 nM)
# Method in brief: as §1
# [4] = test system: RXRa DBDmut IVT, anti-RXR (DBD mutation: RXRa K156A/R161A, NR concentration 90 nM)
# Method in brief: as §1
# [5] = test system: RXRa homodimer (NR concentration 180 nM)
# Method in brief: as §1
# [6] = test system: THRa:RXRa (NR concentration 90 nM, RXRa partner concentration 90 nM)
# Method in brief: as §1
# [7] = test system: THRa homodimer (NR concentration 90 nM)
# Method in brief: as §1
# [8] = test system: VDR homodimer (NR concentration 270 nM)
# Method in brief: as §1
Sequence,PBM binding z-score [1],PBM binding z-score [2],PBM binding z-score [3],PBM binding z-score [4],PBM binding z-score [5],PBM binding z-score [6],PBM binding z-score [7],PBM binding z-score [8]
ATCGAAAGGTCGTGAGGTGAGTACACAGAAAGGC,3.12,4.77,4.06,1.6,5.77,3.39,1.68,1.92
CCTACTGGGCCAAAGGTCATTGACTCCAATGCTC,4.46,5.6,4.61,1.6,6.03,3.38,0.707,1.82
CCTGCTAGGTCAAGGGTCAGCTAAAGCAGCTCGC,4.91,6.68,6.43,1.48,7.49,3.95,1.24,1.03
CGAACTAGGTCAAAGGACGGTGAAAGGCGACGTA,2.59,3.97,4.3,1.49,2.68,2.3,-0.112,-0.106
ATATGTAGCTTAAGGGTCATTCAGGTTGGTTCGC,3.64,3.62,2.82,1.95,4.27,3.27,1.02,4.07
ATATGGAGGTTAGGGTCATTCAGAAAGTAGGGAA,3.98,4.17,2.98,2.42,5.24,4.27,3.55,3.4
CGTCCAAGGTCATACGAGGTCAGTGAAGACAGAT,5.34,7.02,7.58,4.29,6.94,5.39,4.43,5.82
CCTTACGGGTCACTCTAGGTTATAGCATCGGAGT,3.22,4.35,4.38,2,4.27,4.93,0.527,1.39
CTATGTAGGTTAAGGGGGTCATTCCGTTTGAAAG,3.76,5.11,4.02,2.32,5.96,3.58,1.83,5.23
AATACAGGGTCACTTGGCCAGAGTAGGTACGAAT,3.25,5.22,5.19,3.11,5.25,3.37,1.15,2.85
CTATGTAGGTTAAGGGGGTGATTCAGTTTGAAAG,1.97,2.23,1.77,1.42,2,2.21,1.73,2.22
CCTACTGGGCCAAAGGTCTTTGATTCCAATGCTC,0.557,0.154,0.0453,-0.198,0.321,0.0869,-0.594,-0.573
CCTGCTAGGTCATGGTCAGGTAATCTACAGTATG,3.22,4.26,4.73,1.77,3.01,3.55,1.97,0.414
CGTCTAAGGTCAAAGGTCAGTGAAGAGATGACGG,5.44,8.98,8.65,4.46,10.7,5.01,4.1,3.65
CCTACTGGGCCACGAAAGGTAATTGATTCAGTGA,0.322,0.0783,0.352,-0.464,-0.00441,1.11,-0.00813,-0.234
CGAACTAGTTCACCAGGACAGTGAAGAGGTTGGA,1.09,1.14,1.44,2.02,0.753,1.69,0.658,1.05
